# According to PubChem BioAssay AID624134 (Broad Institute, 2012):
# The whole screen tested about 1,600 compounds, of which about 1,100 (69%) were called active. The set was probably picked from earlier hits. These entries were drawn from the full list. A call without a number means that no potency is given here. Potency and affinity values are given separately. Inconclusive results are not listed.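 The calls were made as follows: active = signal drop with fitted half-maximal concentration no higher than twice the top valid tested concentration; inconclusive = flat curve with 30 to 70% signal loss, or poor fit; inactive = the rest, including signal rises and flat curves within 30%.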 Non-standard residues stand in square brackets, D forms with d. Residues, ends and D or L forms follow the SMILES beside them. *: point of attachment. Ac5c = NC1(C(=O)O)CCCC1; Cbz = O=C(OCc1ccccc1)*
# Assay: HepG2 cell cytotoxicity, dose response, cytotoxicity control for Shn3 inhibitor project, CellTiter-Glo, cherry-picked (AID 624134)
# Details: HepG2 viability, CellTiter-Glo ATP luminescence, 48 h; series mostly up to 35 µM
row,SMILES,outcome
1,CC(C)c1nnc(NC(=O)CCS(=O)(=O)c2nc(-c3cccs3)cc(C(F)(F)F)n2)s1,inactive
2,COc1ccccc1-c1cc(C(F)(F)F)nc(S(=O)(=O)CCCC(=O)Nc2cccnc2Cl)n1,inactive
3,COC(=O)c1ccc(N2CCN(S(=O)(=O)c3ccc(C)cc3)CC2)c([N+](=O)[O-])c1,inactive
4,O=C1CC2(CCN(C(=O)c3ccccc3F)CC2)Oc2ccccc21,inactive
5,O=C(CSc1c2c(nc3ccc(Cl)cc13)CCCC2)NCc1ccco1,inactive
6,CSCCC(NC(=O)c1ccccc1)C(=O)OCC(=O)N(C)CCC#N (stereo not drawn),inactive
7,CC[C@@H](C(=O)[C@@H](C)[C@@H](O)[C@H](C)CCc1ccc(C)c(O)c1C(=O)O)[C@H]1O[C@](CC)([C@H]2CC[C@](O)(CC)[C@H](C)O2)C[C@@H]1C,inactive
8,Cc1cc(C)n2nc(SCc3cccc(S(=O)(=O)N(C)C)c3)nc2n1,inactive
9,CC(C)NCC(O)COc1cccc2ccccc12 (stereo not drawn),inactive
10,CCn1c(C)nc2cc(-c3nnc(-c4c(-c5ccccc5)noc4C)o3)ccc21,inactive
11,COc1ccc(N(C)C(=O)c2ccc3snnc3c2)cc1,inactive
12,COc1ccc(-c2ccc(Nc3ccc(S(=O)(=O)N4CCCC4)cc3)nn2)cc1OC,inactive
13,Cc1ccc(C(=O)/C=C/c2ccc(-c3ccc(C)cc3)o2)cc1,inactive
14,COC(=O)Oc1ccc(/C=C/C(=O)OC(C)C)cc1OC(=O)OC,inactive
15,CCc1c(C)nc2cc(-c3ccc(OC)c(OC)c3)nn2c1NCC1CC1,inactive
16,C=CS(=O)(=O)c1sc(Cl)c(N2CCOCC2)c1[N+](=O)[O-],inactive
17,COc1ccc(-c2nsc3c(N4CCCCC4C)ncnc23)cc1 (stereo not drawn),inactive
18,CC(Cc1cccs1)NC(=O)Nc1ccc(F)cc1 (stereo not drawn),inactive
19,COc1ccc(CNC(=O)C(c2ccc(C)cc2)N(Cc2cccs2)C(=O)c2ccc3c(c2)OCCO3)cc1 (stereo not drawn),inactive
20,COc1ccc(C(O)c2nc(-c3cccc(F)c3)cs2)cc1 (stereo not drawn),inactive
21,O=C(C1=C[C@@H](C2CC2)C[C@@H](OCCCCO)O1)N1CCN(Cc2ccccc2)CC1,inactive
22,NC(=O)c1cc(N2C(=O)C=CC2=O)ccc1Cl,inactive
23,CC(C)C(NC(=O)c1ccc(Cl)cc1Cl)C(=O)N1CCN(S(=O)(=O)c2ccccc2)CC1 (stereo not drawn),inactive
24,O=C(Cc1ccccc1)NCCS(=O)c1ccc(Cl)cc1 (stereo not drawn),inactive

row,SMILES,outcome
1,Nc1nnc(SCC(=O)Nc2ccc(N3CCOCC3)cc2)s1,inactive
2,CCCc1ccc(C(=O)NNc2cc(Cl)ccc2Cl)cc1,inactive
3,O=C(c1ccc(S(=O)(=O)c2ccc(F)cc2)c([N+](=O)[O-])c1)N1CCCCCC1,inactive
4,OCCNc1nc(Nc2ccc(Cl)cc2)nc(N2CCCC2)n1,inactive
5,CCCn1c(C)cc(C(=O)CN2C(=O)c3ccccc3S2(=O)=O)c1C,inactive
6,O=C1S/C(=C\c2ccc(N3CCOCC3)o2)C(=O)N1Cc1c(F)cccc1Cl,inactive
7,COc1c(C)cc(C(=O)C2CCCN(C(=O)c3cccc(-n4cccn4)c3)C2)cc1C (stereo not drawn),inactive
8,Cc1nc2scc(C)n2c(=O)c1S(=O)(=O)Nc1ccc(N2CCOCC2)c(Cl)c1,inactive
9,O=C(CSc1nc2ncc(Cl)cc2[nH]1)N1CCOCC1,inactive
10,CC(C)(C)C(=O)Nc1ccc(NC(=O)c2ccco2)nc1,inactive
11,COc1ccc(S(=O)(=O)NCCC(=O)OCC(=O)NC2CC2)cc1,inactive
12,O=C(CSc1nnc(Nc2ccccc2)s1)NC1CCS(=O)(=O)C1 (stereo not drawn),inactive
13,Cc1ccc(S(=O)(=O)N2CCCCC2)cc1NS(=O)(=O)c1ccccc1F,inactive
14,COc1cccc(C2CC(c3ccc(C)cc3)=NN2C(=O)c2ccccc2F)c1OC (stereo not drawn),inactive
15,Cc1cc(C(=O)Cn2cnc3cc(F)ccc3c2=O)c(C)n1C1CC1,inactive
16,CCCc1nc([N+](=O)[O-])c(S(=O)(=O)c2ccccc2)n1CC(C)C,inactive
17,Cc1ccc(C(=O)Nc2ccc3c(c2)C(=O)N(CC2CCCO2)C3=O)cc1 (stereo not drawn),inactive
18,COc1ccc([C@@]23Oc4cc(OC)cc(OC)c4[C@]2(O)[C@H](O)[C@H](C(=O)N(C)C)[C@H]3c2ccccc2)cc1,inactive
19,CCN(CC)C(=O)C1CCCN(c2ccc([N+](=O)[O-])cc2[N+](=O)[O-])C1 (stereo not drawn),inactive
20,CCCCN1CC(COCc2ccccc2)Oc2cccc(Oc3ccc(C(C)C)cc3)c2S1(=O)=O (stereo not drawn),inactive
21,COc1cccc(-c2nc(NC3CCCC3)c3ccccc3n2)c1O,inactive
22,O=C(N[C@@H]1C/C=C\C[C@@H](CC(=O)N(CCO)Cc2ccccc2)C(=O)NC[C@H](c2ccccc2)OC1=O)OCC1c2ccccc2-c2ccccc21,inactive
23,Cc1ccc(-c2nc3cccnc3o2)cc1NC(=O)COc1ccc(C(C)(C)C)cc1,inactive
24,CC(C)CCC(C(=O)O)C(C)CC(=O)NNC(=O)c1ccco1 (stereo not drawn),inactive

row,SMILES,outcome
1,CC(C)(C)N(Cc1ccccc1)C(=O)COC(=O)CCc1c[nH]c2ccccc12,inactive
2,CCCCCCN1C[C@H](n2cc(-c3ccc(F)cc3)nn2)[C@@H](O)C[C@@H]1c1ccc(Cl)cc1,inactive
3,CC(=O)N1c2ccc(S(=O)(=O)N3CCC(C(=O)N4CCN(c5cc(Cl)ccc5C)CC4)CC3)cc2CC1C (stereo not drawn),inactive
4,Cc1cccc(C)c1NC(=O)CN(C)C(=O)c1cc(S(=O)(=O)N(C)C)ccc1N1CCCC1,inactive
5,CCN(c1ccccc1)S(=O)(=O)c1ccc(Cl)c(NC(=O)CN(C)Cc2cccc(F)c2)c1,inactive
6,Oc1c(C(c2cccs2)N2CCC3(CC2)OCCO3)sc2ncnn12 (stereo not drawn),inactive
7,CCOC(=O)/C(=C\c1ccc([N+](=O)[O-])cc1)C(=O)c1cc(C(C)=O)c(Nc2ccccc2)s1,inactive
8,CCOC(=O)c1[nH]c(C)c(/C(O)=C2\C(=O)C(=O)N(CCCN3CCOCC3)C2c2cccs2)c1C (stereo not drawn),inactive
9,CN1C(=O)c2cccc(NCCCCCCN3C(=O)c4ccccc4C3=O)c2C1=O,inactive
10,Cc1ccc(C)c(N2CCN(S(=O)(=O)c3ccc4[nH]c(=O)ccc4c3)CC2)c1,inactive
11,Nc1cc(=O)[nH]c(SCC(=O)Nc2cccc([N+](=O)[O-])c2)n1,inactive
12,CC1Cc2ccccc2N1Cc1cccc(S(=O)(=O)N(C)C)c1 (stereo not drawn),inactive
13,Cc1cccc(-c2noc(CN(C(=O)C(c3ccccc3)c3ccccc3)C(C)C)n2)c1,inactive
14,CCCCNc1cccc2c1S(=O)(=O)N(CCCC)CC(COCc1ccccc1)O2 (stereo not drawn),inactive
15,C=CCn1c(C)cc(C(=O)CN2C(=O)c3ccccc3S2(=O)=O)c1C,inactive
16,CC(NNC(=S)N1CCN(c2ccccn2)CC1)c1nccc2ccccc12 (stereo not drawn),inactive
17,CCOC(=O)C1=C(C)N(CCCC(=O)O)C(=O)NC1c1ccc2ccccc2c1 (stereo not drawn),inactive
18,CC1Cc2cc(S(=O)(=O)N3CCC(C(=O)N4CCN(c5ccccc5F)CC4)CC3)ccc2N1C(=O)C1CC1 (stereo not drawn),inactive
19,CC(=O)N1c2ccc(S(=O)(=O)N3CCC(C(=O)N4CCN(c5ccccc5F)CC4)CC3)cc2CC1C (stereo not drawn),inactive
20,CC(=O)Oc1ccc(OC(C)=O)c(SCCCCCCl)c1,inactive
21,CN1/C(=C\C(=O)CN2C(=O)NC3(CCCCCC3)C2=O)C(C)(C)c2ccccc21,inactive
22,Cc1ccc(N2C(=O)c3cccc4c([N+](=O)[O-])ccc(c34)C2=O)c2cccnc12,inactive
23,O=C(N[C@@H]1C/C=C\C[C@H](CC(=O)N(CCO)Cc2ccccc2)C(=O)NC[C@@H](c2ccccc2)OC1=O)OCC1c2ccccc2-c2ccccc21,inactive
24,CN(CC(=O)Nc1cc(S(=O)(=O)N2CCCC2)ccc1Cl)Cc1ccc2c(c1)OCO2,inactive

row,SMILES,outcome
1,Cc1ccc(NC(=O)NCCCN2CCOCC2)cc1,inactive
2,CC12CC(O)C3c4ccc(O)cc4CCC3C1CCC2=O (stereo not drawn),inactive
3,CCCCCOC(=O)c1[nH]c2c(c1C)C(=O)CC(c1ccco1)C2 (stereo not drawn),inactive
4,CCOC(=O)CNC(=O)C1(NC(=O)CNC(=O)OCc2ccccc2)CCCC1 (Cbz-Gly-[Ac5c]-Gly-OEt),inactive
5,CCC(C)[C@H]1CNC(=S)N1CCc1cc(C(F)(F)F)cc(C(F)(F)F)c1 (stereo partly drawn),inactive
6,CC(C)N=C(N)N=C(N)Nc1ccc(Cl)cc1,inactive
7,Cc1cc(C)cc(C(=O)NCC(=O)OCC(=O)NCC(F)(F)F)c1,inactive
8,CSC1SCC2C(=O)N(C)C(C(C)C)C(=O)OCC(NC(=O)c3cnc4ccccc4n3)C(=O)NC(C)C(=O)N(C)C1C(=O)N(C)C(C(C)C)C(=O)OCC(NC(=O)c1cnc3ccccc3n1)C(=O)NC(C)C(=O)N2C (stereo not drawn),inactive
9,O=C1ON=C(c2ccccc2)/C1=C/c1ccc(-c2ccccc2[N+](=O)[O-])o1,inactive
10,Cc1cc(C(=O)COC(=O)c2ccccc2O)c(C)n1Cc1cccs1,inactive
11,COc1ccc2c(CC(=O)OCC(=O)N(C)c3c(N)n(Cc4ccccc4)c(=O)[nH]c3=O)coc2c1,inactive
12,CC(Oc1ccc(F)cc1)C(=O)N(CCC1=CCCCC1)c1c(N)n(Cc2ccccc2)c(=O)[nH]c1=O (stereo not drawn),inactive
13,Cn1cccc1Cc1nnc(SCC(=O)NCCc2ccccc2)n1-c1ccc(F)cc1,inactive
14,CCCOc1ccccc1C1CC(=O)Nc2cc3c(cc21)OCCO3 (stereo not drawn),inactive
15,COc1cc(C#Cc2c(-c3cncn3C)n(C)c3ccc(-c4ccc(OC)nc4)cc23)cc(OC)c1,inactive
16,O=C(c1n[nH]c(=O)c2ccccc12)N1CCN(C2c3ccccc3-c3ccccc32)CC1,inactive
17,Cn1cc(CN(CCO)Cc2cccs2)c(-c2cccc(Cl)c2)n1,inactive
18,Cc1noc(C)c1COC(=O)[C@@H](NC(=O)c1ccccc1)C(C)C,inactive
19,COc1ccc(CN(C(=O)CSc2nnc(-c3ccc(F)cc3)o2)c2ccc(F)cc2)cc1,inactive
20,Fc1ccccc1N1CCN(Cc2nc(-c3ccccc3)no2)CC1,inactive
21,O=C(Nc1cc2c3c(c1)C1CCCC1CN3CC1CCCC21)c1ccc([N+](=O)[O-])cc1 (stereo not drawn),inactive
